This is an account of results in PubChem BioAssay (EPA / NIEHS).

The structures appear in SMILES notation. Inconclusive results are not listed. The source made the active and inactive calls. How the source made its calls: active means hit-call score of the fitted dose curve at least 0.9, where 1 is the maximum; inconclusive means response in the unintended direction; inactive means score below 0.9.

human Peroxisome Proliferator-activated Receptor alpha (PPARa), PPARA (gene 5465), sequence (Q07869 whole entry, looked up): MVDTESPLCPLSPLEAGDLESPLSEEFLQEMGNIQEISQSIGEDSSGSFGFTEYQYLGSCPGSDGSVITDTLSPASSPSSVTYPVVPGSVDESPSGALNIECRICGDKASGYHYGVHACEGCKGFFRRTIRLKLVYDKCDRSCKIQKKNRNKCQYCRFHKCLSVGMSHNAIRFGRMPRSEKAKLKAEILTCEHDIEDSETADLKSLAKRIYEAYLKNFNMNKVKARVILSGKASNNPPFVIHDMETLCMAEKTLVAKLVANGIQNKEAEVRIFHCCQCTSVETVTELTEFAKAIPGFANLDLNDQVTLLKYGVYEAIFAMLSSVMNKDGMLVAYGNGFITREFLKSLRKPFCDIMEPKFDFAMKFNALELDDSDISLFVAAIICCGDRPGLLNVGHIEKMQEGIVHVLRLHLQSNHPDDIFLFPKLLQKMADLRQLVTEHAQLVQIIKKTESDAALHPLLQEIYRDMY
PGR (gene 5241), sequence (P06401 whole entry, looked up): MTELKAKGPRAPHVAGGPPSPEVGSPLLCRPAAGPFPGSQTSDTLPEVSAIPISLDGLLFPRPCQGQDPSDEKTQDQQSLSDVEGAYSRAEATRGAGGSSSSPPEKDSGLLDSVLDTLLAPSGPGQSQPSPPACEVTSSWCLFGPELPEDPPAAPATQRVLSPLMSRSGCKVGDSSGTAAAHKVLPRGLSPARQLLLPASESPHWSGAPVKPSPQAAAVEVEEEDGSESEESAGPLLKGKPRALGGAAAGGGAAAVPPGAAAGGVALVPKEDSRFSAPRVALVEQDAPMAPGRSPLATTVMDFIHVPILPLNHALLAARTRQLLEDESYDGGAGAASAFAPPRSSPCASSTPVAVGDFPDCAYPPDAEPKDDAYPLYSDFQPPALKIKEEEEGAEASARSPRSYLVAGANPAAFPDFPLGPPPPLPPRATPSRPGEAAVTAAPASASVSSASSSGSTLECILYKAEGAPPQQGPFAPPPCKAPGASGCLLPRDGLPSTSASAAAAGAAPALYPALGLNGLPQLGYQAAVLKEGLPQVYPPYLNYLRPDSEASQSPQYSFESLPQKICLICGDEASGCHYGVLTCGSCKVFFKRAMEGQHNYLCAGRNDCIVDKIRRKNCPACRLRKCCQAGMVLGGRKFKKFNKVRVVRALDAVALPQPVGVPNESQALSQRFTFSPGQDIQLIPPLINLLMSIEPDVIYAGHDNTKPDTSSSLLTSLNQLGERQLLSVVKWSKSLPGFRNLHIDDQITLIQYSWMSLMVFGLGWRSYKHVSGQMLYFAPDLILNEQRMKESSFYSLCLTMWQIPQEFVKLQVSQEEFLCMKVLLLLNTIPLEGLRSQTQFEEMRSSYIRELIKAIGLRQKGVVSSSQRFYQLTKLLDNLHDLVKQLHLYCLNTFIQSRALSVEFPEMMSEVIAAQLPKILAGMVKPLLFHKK
Estrogen receptor (Homo sapiens) + Estrogen receptor beta (Homo sapiens), sequence (P03372 whole entry, looked up, the tested form may be a part): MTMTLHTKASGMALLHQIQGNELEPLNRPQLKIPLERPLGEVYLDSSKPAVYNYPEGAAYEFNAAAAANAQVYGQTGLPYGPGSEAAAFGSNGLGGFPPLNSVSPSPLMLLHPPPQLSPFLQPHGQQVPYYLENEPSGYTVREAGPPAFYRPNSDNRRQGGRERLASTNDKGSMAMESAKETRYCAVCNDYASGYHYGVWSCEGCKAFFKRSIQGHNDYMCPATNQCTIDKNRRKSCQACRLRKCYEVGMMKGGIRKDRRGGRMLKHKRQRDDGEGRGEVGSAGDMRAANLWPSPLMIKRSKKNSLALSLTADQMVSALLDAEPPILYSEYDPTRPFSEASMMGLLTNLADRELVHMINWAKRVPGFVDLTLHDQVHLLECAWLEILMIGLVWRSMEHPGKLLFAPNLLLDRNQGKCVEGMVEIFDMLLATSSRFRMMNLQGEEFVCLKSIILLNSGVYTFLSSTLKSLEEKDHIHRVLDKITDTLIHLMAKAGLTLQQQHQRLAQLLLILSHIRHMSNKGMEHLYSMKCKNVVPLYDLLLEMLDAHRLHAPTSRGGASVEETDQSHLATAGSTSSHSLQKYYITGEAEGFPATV
Estrogen receptor (Homo sapiens) + Estrogen receptor beta (Homo sapiens), sequence (Q92731 whole entry, looked up, the tested form may be a part): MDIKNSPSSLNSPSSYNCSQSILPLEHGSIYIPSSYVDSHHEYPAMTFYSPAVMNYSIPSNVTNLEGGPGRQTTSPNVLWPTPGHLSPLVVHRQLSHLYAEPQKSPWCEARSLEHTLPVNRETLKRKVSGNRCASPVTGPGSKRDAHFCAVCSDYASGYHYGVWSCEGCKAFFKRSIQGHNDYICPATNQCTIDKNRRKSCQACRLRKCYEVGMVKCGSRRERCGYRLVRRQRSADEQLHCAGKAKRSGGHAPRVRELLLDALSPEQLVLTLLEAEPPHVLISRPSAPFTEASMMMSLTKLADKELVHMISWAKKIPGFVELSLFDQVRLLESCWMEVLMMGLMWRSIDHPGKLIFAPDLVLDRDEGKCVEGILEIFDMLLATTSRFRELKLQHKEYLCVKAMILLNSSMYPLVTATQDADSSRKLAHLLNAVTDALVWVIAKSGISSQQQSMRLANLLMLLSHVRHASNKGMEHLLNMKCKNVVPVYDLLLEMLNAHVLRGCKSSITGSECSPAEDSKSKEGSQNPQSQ
Nuclear receptor subfamily 1 group I member 2 (Homo sapiens), sequence (O75469 whole entry, looked up): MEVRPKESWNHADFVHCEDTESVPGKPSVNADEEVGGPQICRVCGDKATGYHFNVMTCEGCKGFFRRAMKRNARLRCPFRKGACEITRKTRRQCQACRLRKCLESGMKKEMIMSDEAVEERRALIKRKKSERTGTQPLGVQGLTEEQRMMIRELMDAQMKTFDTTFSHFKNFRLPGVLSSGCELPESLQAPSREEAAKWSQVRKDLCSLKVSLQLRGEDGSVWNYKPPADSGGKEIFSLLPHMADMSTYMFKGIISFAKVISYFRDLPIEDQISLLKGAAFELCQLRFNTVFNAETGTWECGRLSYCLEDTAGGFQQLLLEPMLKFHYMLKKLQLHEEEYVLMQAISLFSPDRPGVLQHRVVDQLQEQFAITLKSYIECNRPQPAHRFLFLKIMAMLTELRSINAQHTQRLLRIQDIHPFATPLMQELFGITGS
Glucocorticoid receptor (Homo sapiens), sequence (P04150 whole entry, looked up): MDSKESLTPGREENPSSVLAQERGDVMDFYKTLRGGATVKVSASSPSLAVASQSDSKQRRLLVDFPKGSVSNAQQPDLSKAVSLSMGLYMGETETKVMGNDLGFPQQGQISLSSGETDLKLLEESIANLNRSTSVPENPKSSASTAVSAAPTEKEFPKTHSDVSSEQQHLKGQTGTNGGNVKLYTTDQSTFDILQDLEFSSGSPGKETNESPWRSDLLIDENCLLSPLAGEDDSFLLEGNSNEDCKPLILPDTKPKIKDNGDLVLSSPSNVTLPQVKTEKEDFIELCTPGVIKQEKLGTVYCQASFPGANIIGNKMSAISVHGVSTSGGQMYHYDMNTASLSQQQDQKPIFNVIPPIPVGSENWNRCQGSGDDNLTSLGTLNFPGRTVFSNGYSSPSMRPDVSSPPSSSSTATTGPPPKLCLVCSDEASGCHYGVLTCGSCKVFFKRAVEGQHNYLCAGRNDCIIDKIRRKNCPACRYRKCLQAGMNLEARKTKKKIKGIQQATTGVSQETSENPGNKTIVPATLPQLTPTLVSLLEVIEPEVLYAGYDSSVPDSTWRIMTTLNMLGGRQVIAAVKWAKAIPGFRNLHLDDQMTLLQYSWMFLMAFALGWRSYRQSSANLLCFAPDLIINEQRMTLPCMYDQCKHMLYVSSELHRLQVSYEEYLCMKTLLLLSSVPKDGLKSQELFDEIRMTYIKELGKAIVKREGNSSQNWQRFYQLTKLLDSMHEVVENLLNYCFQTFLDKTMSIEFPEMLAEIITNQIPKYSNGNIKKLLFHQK

The target of the first test is Estrogen receptor (Homo sapiens) + Estrogen receptor beta (Homo sapiens) (UniProt P03372+Q92731). Briefly: OT_ER_ERaERb_1440: Odyssey Thera (OT) 24-hour HEK293T Protein-Complementation Assay for Estrogen Receptor-alpha/-beta Homodimer (AID 2283356).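 Further: heteromer of ER alpha and ER beta binding domains; hits raise reporter fluorescence and both agonists and antagonists give an increase.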 In a few lines:
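Heterodimerisation of ERα (aa 310-547) and ERβ (aa 263-489) ligand binding domains was tracked as fluorescence gain in stably transfected HEK293T cells following 24 h dosing, normalised to DMSO controls.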
For `Cc1cc(C)cc(O)c1`, the result was inactive.
`O=C(OCCOCCOCCOC(=O)c1ccccc1)c1ccccc1`: the result was inactive.
As for `COC(=O)C1CCC(C(=O)OC)CC1` (stereo not drawn), the result was inactive.
In the case of `CCCCOc1ccc(N)cc1`, the AC50 was 68.7 µM (active).
For the compound `Cc1ccc(S(=O)(=O)NCl)cc1`, the result was inactive.
With `C(=C(c1ccccc1)c1ccccc1)c1ccccc1`, the AC50 was 29.3 µM (active).
For `CN(C)Cc1ccccc1O`, the result was inactive.
On to `[Co]`, for which the outcome was inactive.
Take `CC/C=C\CCOC(C)=O`: the outcome was inactive.
Regarding `CCCCCCOC(=O)c1ccccc1`, the result was inactive.
With `CCN(Cc1cccc(S(=O)(=O)O)c1)c1ccc(C(=C2C=CC(=[N+](CC)Cc3cccc(S(=O)(=O)O)c3)C=C2)c2ccc(O)cc2S(=O)(=O)[O-])cc1`, the result was inactive.
For `CCCCCCC(C)OC(=O)CCCCC(=O)OC(C)CCCCCC` (stereo not drawn), the outcome was inactive.
Regarding `CC(Cc1ccc(O)c(O)c1)C(C)Cc1ccc(O)c(O)c1` (stereo not drawn), the AC50 was 11.9 µM (active).
For `C1COCCN1`, the outcome was inactive.
As for `CCCCCCOC(=O)c1ccccc1O`, the outcome was inactive.
For the compound `CC(CCl)OP(=O)(OC(C)CCl)OC(C)CCl` (stereo not drawn), the outcome was inactive.

Another test has as its target human Peroxisome Proliferator-activated Receptor alpha (PPARa), PPARA (gene 5465) (UniProt Q07869). The test can be described thus: NVS_NR_hPPARa: NovaScreen (NVS) Nuclear Receptor Binding Assay for human Peroxisome Proliferator-activated Receptor alpha (PPARa) (AID 2283359).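 Further: activity means loss of TR-FRET signal versus DMSO baseline.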 In a few lines:
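One-hour incubation, cell-free extracted protein, TR-FRET binding readout; signal loss vs DMSO scored. Screen: 25 uM duplicates, confirmatory dose series for actives.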
Take `CNC(=S)NC`: the call was inactive.
On to `CCCCC(CC)COP(=O)(O)OCC(CC)CCCC` (stereo not drawn), for which the compound was called inactive.
Take `CC(Cc1ccc(O)c(O)c1)C(C)Cc1ccc(O)c(O)c1` (stereo not drawn): the AC50 is 4.6 µM (active).

For a further test, the target named is PGR (gene 5241) (UniProt P06401). The test can be described thus: NVS_NR_hPR: NovaScreen (NVS) Nuclear Receptor Binding Assay for human Progestron Receptor (PR) (AID 2283360).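 Further: active means loss of bound radioligand signal versus DMSO baseline.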 In a few lines:
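T47D-derived receptor preparation, cell-free, with tritiated or iodinated radioligand displacement measured by scintillation 18 h post-dosing. Single 25 uM duplicate screen, then concentration series; signal loss relative to DMSO.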
On to `CCCCNc1ccccc1`, for which the compound was called inactive.
Take `C#C[C@]1(O)CC[C@H]2[C@@H]3CCc4cc(OC)ccc4[C@H]3CC[C@@]21C`: the call was inactive.
Turning to `Nc1ccc(Oc2cccc(Oc3ccc(N)cc3)c2)cc1`, the outcome was inactive.

In another test the target is Glucocorticoid receptor (Homo sapiens) (UniProt P04150). The test can be described thus: NVS_NR_hGR: NovaScreen (NVS) Nuclear Receptor Binding Assay for human Glucocorticoid Receptor (GR) (AID 2283363).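 On AC50: activity is loss of specific radioligand binding signal relative to DMSO.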 In a few lines:
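Single-readout cell-free binding: radioligand plus extracted receptor, 16-hour dosing, filter radiodetection; 25 uM duplicate primary, concentration series secondary.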
`Cc1cc(C)cc(O)c1`: the result was inactive.
`CNC(=S)NC`: the result was inactive.
As to `CCN(Cc1cccc(S(=O)(=O)O)c1)c1ccc(C(=C2C=CC(=[N+](CC)Cc3cccc(S(=O)(=O)O)c3)C=C2)c2ccc(O)cc2S(=O)(=O)[O-])cc1`, the AC50 is 11.5 µM (active).
For `CCCCC(CC)COP(=O)(O)OCC(CC)CCCC` (stereo not drawn), the AC50 is 8.04 µM (active).
Same read-out and setting: next, `CC(Cc1ccc(O)c(O)c1)C(C)Cc1ccc(O)c(O)c1` (stereo not drawn): 1.79 µM (active).
For `C#C[C@]1(O)CC[C@H]2[C@@H]3CCc4cc(OC)ccc4[C@H]3CC[C@@]21C`, the compound was classed as inactive.

A further test concerns the target Nuclear receptor subfamily 1 group I member 2 (Homo sapiens) (UniProt O75469). The test can be described thus: NVS_NR_hPXR: NovaScreen (NVS) Nuclear Receptor Binding Assay for human Pregnane X Receptor (PXR) (AID 2283365).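 Further: a drop in FRET signal versus DMSO baseline means the compound binds.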 In a few lines: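 Binding was measured by time-resolved fluorescence resonance energy transfer after a 2 h exposure of extracted human PXR protein without cells. Compounds were first tested at 25 uM in duplicate, with concentration series for actives; DMSO defined baseline.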
`O=C(OCCOCCOCCOC(=O)c1ccccc1)c1ccccc1`: the compound was classed as inactive.
For the compound `COC(=O)C1CCC(C(=O)OC)CC1` (stereo not drawn), the result was inactive.
For `CNC(=S)NC`, the call was inactive.
Still for that read-out and setting: next, `Cc1ccc(S(=O)(=O)NCl)cc1`: “inactive”.
Regarding `CCN(Cc1cccc(S(=O)(=O)O)c1)c1ccc(C(=C2C=CC(=[N+](CC)Cc3cccc(S(=O)(=O)O)c3)C=C2)c2ccc(O)cc2S(=O)(=O)[O-])cc1`, the AC50 was 2.41 µM (active).
With `O=S(=O)(O)c1ccc2ccccc2c1`, the call was inactive.
`CCCCC(CC)COP(=O)(O)OCC(CC)CCCC` (stereo not drawn): the compound was classed as inactive.
Take `CC(Cc1ccc(O)c(O)c1)C(C)Cc1ccc(O)c(O)c1` (stereo not drawn): the AC50 was 5.16 µM (active).
Turning to `CCCCCCOC(=O)c1ccccc1O`, the result was inactive.
`CC(CCl)OP(=O)(OC(C)CCl)OC(C)CCl` (stereo not drawn): the AC50 is 4.35 µM (active).

The term AC50 denotes the concentration giving half of the maximal activity seen.
